Counter-ions that a name gives are not always drawn.
System: Drosophila S2 cl14 SmoIP sensor cells
Test: normalized SmoIP GFP fluorescence (untreated unstimulated = 0%, untreated Hh-stimulated = 100%); higher = more Smo activation sensor fluorescence
Settings: compound concentration: 2 uM, 24 h
[1] = stimulation: Hh conditioned medium (+Hh)
[2] = stimulation: mock conditioned medium (-Hh)
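Further: flow cytometry read-out as median GFP intensity of gated cells, compounds added 30 min before Hh-conditioned or mock medium, mock-treated cells serving as unstimulated baseline.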

`CCCC(CCC)C(=O)O` [Divalproex-sodium] was tested, and the “normalized SmoIP GFP fluorescence” value [1] was 134% and the “normalized SmoIP GFP fluorescence” value [2] was -10.4%.
In the case of `C[C@@H](NCCCc1cccc(C(F)(F)F)c1)c1cccc2ccccc12` [Cinacalcet-hydrochloride], the “normalized SmoIP GFP fluorescence” value [1] is reported as 104% and the “normalized SmoIP GFP fluorescence” value [2] is reported as 5.98%.
In the case of `COc1ccc(CCc2nc3cc(-c4c(C)noc4C)ccc3n2C[C@H](C)N2CCOCC2)cc1Cl`, the “normalized SmoIP GFP fluorescence” value [1] is reported as 144% and the “normalized SmoIP GFP fluorescence” value [2] is reported as 2.75%.
With `CN(c1ncccc1CNc1nc(Nc2ccc3c(c2)CC(=O)N3)ncc1C(F)(F)F)S(C)(=O)=O` the “normalized SmoIP GFP fluorescence” value [1] was 196% and the “normalized SmoIP GFP fluorescence” value [2] was 39.3%.
In the case of `COc1ccc(-c2ccc3c(N4CCOC[C@@H]4C)nc(N4CCOC[C@@H]4C)nc3n2)cc1CO`, the “normalized SmoIP GFP fluorescence” value [1] is reported as 61.4% and the “normalized SmoIP GFP fluorescence” value [2] is reported as -2.96%.
In the case of `CN1CCN(C2=Nc3cc(Cl)ccc3Nc3ccccc32)CC1` [Clozapine(Clozaril)], the “normalized SmoIP GFP fluorescence” value [1] is reported as 119% and the “normalized SmoIP GFP fluorescence” value [2] is reported as 0.154%.
`O=C(c1ccc(OCCN2CCCCC2)cc1)c1c(-c2ccc(O)cc2)sc2cc(O)ccc12` [Evista] was tested, and the “normalized SmoIP GFP fluorescence” value [1] was 118% and the “normalized SmoIP GFP fluorescence” value [2] was 6.52%.
`C[C@H](NC(=O)/C(C#N)=C/c1cccc(Br)n1)c1ccccc1` was tested, and the “normalized SmoIP GFP fluorescence” value [1] was 86.1% and the “normalized SmoIP GFP fluorescence” value [2] was 8.14%.
`O=C(c1ccc(Nc2nccc(-c3cc4ccccc4s3)n2)cc1)N1CCC(N2CCCC2)CC1` was tested, and the “normalized SmoIP GFP fluorescence” value [1] was 106% and the “normalized SmoIP GFP fluorescence” value [2] was 1.1%.
In the case of `COc1ccc(C2CNC(=O)C2)cc1OC1CCCC1` (stereo not given) [Rolipram], the “normalized SmoIP GFP fluorescence” value [1] is reported as 92.5% and the “normalized SmoIP GFP fluorescence” value [2] is reported as -1.88%.
In the case of `Cc1cc(N2CCOCC2)ccc1Nc1nc(NC2CCCCC2)c2[nH]cnc2n1`, the “normalized SmoIP GFP fluorescence” value [1] is reported as 93.8% and the “normalized SmoIP GFP fluorescence” value [2] is reported as -2.64%.
In the case of `Oc1cc(O)c(Cl)cn1` [gimeracil], the “normalized SmoIP GFP fluorescence” value [1] is reported as 107% and the “normalized SmoIP GFP fluorescence” value [2] is reported as -6.97%.
In the case of `O=C(O)CCCCC(CCSCc1ccccc1)SCc1ccccc1` (stereo not given), the “normalized SmoIP GFP fluorescence” value [1] is reported as 112% and the “normalized SmoIP GFP fluorescence” value [2] is reported as -1.63%.
`O=C(CCCCCCC(=O)Nc1ccccc1)NO` [Vorinostat-(SAHA)] was tested, and the “normalized SmoIP GFP fluorescence” value [1] was 89.9% and the “normalized SmoIP GFP fluorescence” value [2] was 37.6%.
`O=C(NCCN1CCOCC1)c1ccc(Cl)cc1` [moclobemide] was tested, and the “normalized SmoIP GFP fluorescence” value [1] was 108% and the “normalized SmoIP GFP fluorescence” value [2] was -3.05%.
`COC(=O)c1ccc2c(c1)NC(=O)/C2=C(\Nc1ccc(N(C)C(=O)CN2CCN(C)CC2)cc1)c1ccccc1` was tested, and the “normalized SmoIP GFP fluorescence” value [1] was 108% and the “normalized SmoIP GFP fluorescence” value [2] was 7.92%.
In the case of `CC(C)C[C@@H](C(=O)N[C@H](C(=O)OC1CCCC1)c1ccccc1)[C@H](O)C(=O)NO` [CHR-2797(Tosedostat)], the “normalized SmoIP GFP fluorescence” value [1] is reported as 108% and the “normalized SmoIP GFP fluorescence” value [2] is reported as 3.72%.
In the case of `Cc1cc(Cn2cnc3c2CC(C(=O)O)N(C(=O)C(c2ccccc2)c2ccccc2)C3)ccc1N(C)C` (stereo not given), the “normalized SmoIP GFP fluorescence” value [1] is reported as 109% and the “normalized SmoIP GFP fluorescence” value [2] is reported as -4.13%.
`CCCS(=O)(=O)Nc1ccc(F)c(C(=O)c2c[nH]c3ncc(Cl)cc23)c1F` was tested, and the “normalized SmoIP GFP fluorescence” value [1] was 108% and the “normalized SmoIP GFP fluorescence” value [2] was -0.0496%.
In the case of `CC(C)n1nc(-c2cc3cc(O)ccc3[nH]2)c2c(N)ncnc21`, the “normalized SmoIP GFP fluorescence” value [1] is reported as 117% and the “normalized SmoIP GFP fluorescence” value [2] is reported as -12.7%.
For `CCc1ccc(/C=C2/SC(=S)NC2=O)cc1`, the “normalized SmoIP GFP fluorescence” value [1] was 105% and the “normalized SmoIP GFP fluorescence” value [2] was -1.63%.
In the case of `CN(C)C(=O)C(CCN1CCC(O)(c2ccc(Cl)cc2)CC1)(c1ccccc1)c1ccccc1` [Loperamide-hydrochloride], the “normalized SmoIP GFP fluorescence” value [1] is reported as 106% and the “normalized SmoIP GFP fluorescence” value [2] is reported as 7.46%.
With `Cc1onc(-c2ccccc2)c1-c1ccc(S(N)(=O)=O)cc1` [valdecoxib] the “normalized SmoIP GFP fluorescence” value [1] was 104% and the “normalized SmoIP GFP fluorescence” value [2] was -5.49%.
`CN1CCN(c2ccc3nc(-c4c(N)c5c(F)cccc5[nH]c4=O)[nH]c3c2)CC1` was tested, and the “normalized SmoIP GFP fluorescence” value [1] was 63.2% and the “normalized SmoIP GFP fluorescence” value [2] was 69.1%.
For `COC[C@H](NC(=O)c1cnc(C)s1)C(=O)N[C@@H](COC)C(=O)N[C@@H](Cc1ccccc1)C(=O)[C@@]1(C)CO1` [oprozomib-onx-0912], the “normalized SmoIP GFP fluorescence” value [1] was 81.9% and the “normalized SmoIP GFP fluorescence” value [2] was 26.7%.
In the case of `CN1CCC[C@@H]1Cc1c[nH]c2ccc(CCS(=O)(=O)c3ccccc3)cc12` [eletriptan-hydrobromide], the “normalized SmoIP GFP fluorescence” value [1] is reported as 106% and the “normalized SmoIP GFP fluorescence” value [2] is reported as -2.71%.
In the case of `CCc1cncnc1N1CCN(Cc2nc3ccc(C(F)(F)F)cc3[nH]2)CC1`, the “normalized SmoIP GFP fluorescence” value [1] is reported as 121% and the “normalized SmoIP GFP fluorescence” value [2] is reported as 0.966%.
In the case of `CN(C)c1ccc(-c2nc3ncc(Cl)c(N4CCN(CC(=O)Nc5nccs5)CC4)c3[nH]2)cc1`, the “normalized SmoIP GFP fluorescence” value [1] is reported as 125% and the “normalized SmoIP GFP fluorescence” value [2] is reported as 6.74%.
With `COC1CCN(C(=O)c2cc(Cc3n[nH]c(=O)c4ccccc34)ccc2F)CC1` the “normalized SmoIP GFP fluorescence” value [1] was 103% and the “normalized SmoIP GFP fluorescence” value [2] was -3.5%.
With `CNC(=O)c1ccccc1Nc1nc(Nc2ccc(N3CCOCC3)cc2OC)ncc1Cl` the “normalized SmoIP GFP fluorescence” value [1] was 163% and the “normalized SmoIP GFP fluorescence” value [2] was 22.3%.
For `NC(=O)N1c2ccccc2CC(=O)c2ccccc21` [Oxcarbazepine], the “normalized SmoIP GFP fluorescence” value [1] was 103% and the “normalized SmoIP GFP fluorescence” value [2] was 2.97%.
For `CNCc1ccc(C)c(NC(=O)c2ccc(Nc3nc(-c4ccccc4)c4ccccc4n3)cc2)c1`, the “normalized SmoIP GFP fluorescence” value [1] was 124% and the “normalized SmoIP GFP fluorescence” value [2] was 11.6%.
In the case of `CC(C)NCC(O)COc1ccc(COCCOC(C)C)cc1` (stereo not given) [Bisoprolol-Fumarate], the “normalized SmoIP GFP fluorescence” value [1] is reported as 103% and the “normalized SmoIP GFP fluorescence” value [2] is reported as 8.79%.
In the case of `NC1(c2ccc(-c3nc4ccn5c(=O)[nH]nc5c4cc3-c3ccccc3)cc2)CCC1`, the “normalized SmoIP GFP fluorescence” value [1] is reported as 102% and the “normalized SmoIP GFP fluorescence” value [2] is reported as 16.8%.
With `CC(C)OC(=O)C1=CN(C(=O)c2ccc(F)c(F)c2)CC(C)(C)c2c1[nH]c1ccccc21` the “normalized SmoIP GFP fluorescence” value [1] was 117% and the “normalized SmoIP GFP fluorescence” value [2] was 12.5%.

From the supplement of paper PMC5662767
